Data on five compounds can be found in PubChem BioAssay.

Calls of active or inactive are those of the source. Unless noted, the rule behind the calls is not given here.

For test [1], the system named is Wnt5a (protein binding on small-molecule microarray). Put plainly: small molecules binding Wnt5a protein – biophysical, small-molecule microarray, 635/667 nm fluorescence, primary screen (AID 1142).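 Note: fluorescence read at 667 nm with signal to noise per printed feature.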 The note with it: 635 nm fluorescence, higher = more signal.
Test [2] in a line: ATP-based viability of Huh7 replicon cells – cell-based, CellTiter-Glo luminescence, basal, 48 h, cytotoxicity control for HCV replication inhibitor project, primary screen (AID 1143).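 Note: Huh7 hepatoma cells carrying a hepatitis C replication reporter with no stimulus; test concentration not given here.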 The settings on record: higher = more signal, called active from +8 up or from −8 down.
A short description of test [3]: Pseudomonas biofilm growth suppression – PAO1 strain, BacTiter-Glo luminescence, LB-PBS, primary screen (AID 1144). The settings on record: P. aeruginosa PAO1 biofilm, 12 h, higher = more signal.
Test [4] in a line: basal CRE-LacZ reporter activity in PC12 – cell-based, unstimulated, primary screen (AID 1145). The settings on record: no forskolin, luminescence, 4.5 h, higher = more signal, called active from +8 up or from −8 down.
Test [5] in a line: forskolin-driven CRE-LacZ activity in PC12 – cell-based, CRE-LacZ reporter, forskolin-stimulated, primary screen (AID 1146).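 Note: PC12 cells with 6xCRE LacZ reporter stimulated by forskolin 10 µM; beta-galactosidase reporter signal reflecting CREB driven transcription.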 The settings on record: luminescence, 4.5 h, higher = more signal, called active from +8 up or from −8 down.
Test [6] deals with Streptavidin (Streptomyces avidinii) (UniProt P22629). In words: compounds binding control protein streptavidin – biophysical, small-molecule microarray, 635/667 nm fluorescence, artefact control for SMM compound annotation, primary screen (AID 1147).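 Note: signal reflects streptavidin binding to arrayed compounds as a control protein.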 The note with it: higher = more signal.
Sequence of Streptavidin (Streptomyces avidinii) (P22629 whole entry, looked up): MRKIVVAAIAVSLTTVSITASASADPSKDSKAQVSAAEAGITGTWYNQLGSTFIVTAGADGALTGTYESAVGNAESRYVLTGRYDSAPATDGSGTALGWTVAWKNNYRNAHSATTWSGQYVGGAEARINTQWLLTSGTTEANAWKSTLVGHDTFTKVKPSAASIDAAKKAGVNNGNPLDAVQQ
Test [7] in a line: probe aInhba binding on compound microarray – biochemical, small-molecule microarray, 635/667 nm fluorescence, primary screen (AID 1148).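 Note: score merges 667nm spot fluorescence with signal-to-noise for antibody binding to printed compounds.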 The settings on record: higher = more signal.
Test [8] has as its target Torsin-1A (Homo sapiens) (UniProt O14656). In words: TOR1A wild-type binding on microarray – cell lysate, small-molecule microarray, lysate, 635/667 nm, primary screen (AID 1149). The note with it: COS7 hTOR1A-WT lysate, 635 nm fluorescence, higher = more signal.
The target is the same in test [9]. Put plainly: torsin A mutant lysate binding on microarrays – cell lysate, small-molecule microarray, COS7 lysate, 635/667 nm fluorescence, primary screen (AID 1150).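 Note: score pools 667 nm emission and signal to noise measuring lysate protein binding.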 The settings on record: COS7 hTOR1A mutant lysate, 635 nm fluorescence, higher = more signal.
Test [10] concerns Sonic hedgehog protein (Shh). In words: Sonic hedgehog microarray binding compounds – biochemical, small-molecule microarray, 635/667 nm fluorescence, primary screen (AID 1151).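 Note: Shh protein binding to compounds spotted on small-molecule microarray slides; score combines spot fluorescence intensity with signal-to-noise across triplicate slides.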 The note with it: 635 nm fluorescence, higher = more signal.
The nature of test [11]: optical density shifts of acrAB sulA E. coli – strain DRC41, OD650, 48 h, E. coli filamentation inducer project, primary screen (AID 1152).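 Note: E. coli MC1000 strain DRC41 lacking acrAB efflux pump and sulA.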 The note with it: higher = more signal, called active from +8 up or from −8 down.
The nature of test [12]: probe aLefty1 binding on compound microarray – biochemical, small-molecule microarray, 635/667 nm fluorescence, primary screen (AID 1153).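 Note: score merges spot fluorescence with signal-to-noise ratio from the scanned slide images.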 The note with it: higher = more signal.
Test [13] can be described thus: plasmodial surface anion channel blockers, osmotic lysis – cell-based, P. falciparum Indochina, OD700, 1 h, primary screen (AID 1154). The settings on record: P. falciparum Indochina infected RBC osmotic lysis, higher = more signal, called active from +8 up or from −8 down.
Test [14] in a line: plasmodial surface anion channel blockers, osmotic lysis – cell-based, P. falciparum Indochina, OD700, 2 h, primary screen (AID 1155).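 Note: lysis reports solute entry through the parasite surface anion channel PSAC.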 The settings on record: P. falciparum Indochina infected erythrocytes, higher = more signal, called active from +8 up or from −8 down.
Test [15] in a line: changes in parasitized red cell lysis, either direction – P. falciparum Indochina, OD700, 3 h, PSAC antagonist project, primary screen (AID 1156). The note with it: P. falciparum-infected erythrocytes, osmotic lysis, higher = more signal, called active from +8 up or from −8 down.
Test [16] in a line: plasmodial surface anion channel blockers, osmotic lysis – cell-based, P. falciparum Indochina, OD700, 18 h, primary screen (AID 1157). The note with it: P. falciparum Indochina infected erythrocytes, osmotic lysis OD700, 18 h; higher = more signal, called active from +8 up or from −8 down.
Test [17] in a line: S6 kinase pathway phospho-S6 level changes – cell-based, A549, cytoblot, luminescence, serum-stimulated, primary screen (AID 1158).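 Note: serum-stimulated A549 lung adenocarcinoma cells; signal is phosphorylated S6 detected by cytoblot immunostaining with HRP secondary.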 The settings on record: 5 h, higher = more signal.
The target of test [18] is NADPH oxidase 2 (Homo sapiens) (UniProt P04839). In words: compounds shifting NOX2 Amplex Red fluorescence – cell-based, HEK293-NOX2, PMA-stimulated, NOX inhibitor project, primary screen (AID 1159). Note: test concentration not given here. The note with it: 45 min, higher = more signal, called active from +8 up or from −8 down.
Sequence of NADPH oxidase 2 (Homo sapiens) (P04839 whole entry, looked up): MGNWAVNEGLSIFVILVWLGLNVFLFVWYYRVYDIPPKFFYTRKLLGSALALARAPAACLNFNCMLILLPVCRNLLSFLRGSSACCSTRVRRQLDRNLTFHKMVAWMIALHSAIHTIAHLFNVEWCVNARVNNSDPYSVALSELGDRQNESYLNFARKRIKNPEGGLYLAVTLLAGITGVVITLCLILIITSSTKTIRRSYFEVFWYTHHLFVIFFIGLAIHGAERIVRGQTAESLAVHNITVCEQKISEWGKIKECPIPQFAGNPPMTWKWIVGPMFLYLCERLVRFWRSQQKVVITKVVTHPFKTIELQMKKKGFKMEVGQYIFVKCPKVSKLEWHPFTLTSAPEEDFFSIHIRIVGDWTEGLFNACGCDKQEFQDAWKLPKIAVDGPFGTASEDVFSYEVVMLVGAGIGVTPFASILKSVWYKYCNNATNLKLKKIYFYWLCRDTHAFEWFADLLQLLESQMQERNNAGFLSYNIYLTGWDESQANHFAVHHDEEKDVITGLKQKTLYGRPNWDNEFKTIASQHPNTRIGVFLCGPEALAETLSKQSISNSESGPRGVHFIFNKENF
The target in test [19] is NADPH oxidase 4 (Homo sapiens) (UniProt Q9NPH5). Put plainly: compounds shifting NOX4 Amplex Red fluorescence – cell-based, HEK293-NOX4, tetracycline-induced, NOX inhibitor project, primary screen (AID 1160). The note with it: HEK293-NOX4, Amplex Red H2O2 fluorescence, 45 min; higher = more signal, called active from +8 up or from −8 down.
Sequence of NADPH oxidase 4 (Homo sapiens) (Q9NPH5 whole entry, looked up): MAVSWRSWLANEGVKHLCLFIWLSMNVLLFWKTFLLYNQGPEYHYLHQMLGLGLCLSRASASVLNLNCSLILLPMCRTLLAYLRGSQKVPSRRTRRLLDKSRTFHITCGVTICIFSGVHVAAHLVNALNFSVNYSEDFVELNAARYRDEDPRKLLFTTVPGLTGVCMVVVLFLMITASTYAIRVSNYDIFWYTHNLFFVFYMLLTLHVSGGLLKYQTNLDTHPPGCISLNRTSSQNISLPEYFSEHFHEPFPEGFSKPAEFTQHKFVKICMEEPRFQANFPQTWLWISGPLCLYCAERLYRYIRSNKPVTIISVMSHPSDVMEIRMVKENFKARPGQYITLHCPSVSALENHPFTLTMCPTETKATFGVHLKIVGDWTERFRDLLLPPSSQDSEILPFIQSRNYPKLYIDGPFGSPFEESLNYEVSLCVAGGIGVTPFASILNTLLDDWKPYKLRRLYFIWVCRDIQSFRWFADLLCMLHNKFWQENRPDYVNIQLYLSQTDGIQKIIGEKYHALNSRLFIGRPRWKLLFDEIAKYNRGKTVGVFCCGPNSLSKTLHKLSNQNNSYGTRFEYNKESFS
Test [20] has as its target NADPH oxidase 5 (Homo sapiens) (UniProt Q96PH1). In words: compounds shifting NOX5 Amplex Red fluorescence – cell-based, HEK293-NOX5, NOX inhibitor project, primary screen (AID 1161). The note with it: HEK293-NOX5, ionomycin, 45 min, higher = more signal.

Sequence of NADPH oxidase 5 (Homo sapiens) (Q96PH1 whole entry, looked up): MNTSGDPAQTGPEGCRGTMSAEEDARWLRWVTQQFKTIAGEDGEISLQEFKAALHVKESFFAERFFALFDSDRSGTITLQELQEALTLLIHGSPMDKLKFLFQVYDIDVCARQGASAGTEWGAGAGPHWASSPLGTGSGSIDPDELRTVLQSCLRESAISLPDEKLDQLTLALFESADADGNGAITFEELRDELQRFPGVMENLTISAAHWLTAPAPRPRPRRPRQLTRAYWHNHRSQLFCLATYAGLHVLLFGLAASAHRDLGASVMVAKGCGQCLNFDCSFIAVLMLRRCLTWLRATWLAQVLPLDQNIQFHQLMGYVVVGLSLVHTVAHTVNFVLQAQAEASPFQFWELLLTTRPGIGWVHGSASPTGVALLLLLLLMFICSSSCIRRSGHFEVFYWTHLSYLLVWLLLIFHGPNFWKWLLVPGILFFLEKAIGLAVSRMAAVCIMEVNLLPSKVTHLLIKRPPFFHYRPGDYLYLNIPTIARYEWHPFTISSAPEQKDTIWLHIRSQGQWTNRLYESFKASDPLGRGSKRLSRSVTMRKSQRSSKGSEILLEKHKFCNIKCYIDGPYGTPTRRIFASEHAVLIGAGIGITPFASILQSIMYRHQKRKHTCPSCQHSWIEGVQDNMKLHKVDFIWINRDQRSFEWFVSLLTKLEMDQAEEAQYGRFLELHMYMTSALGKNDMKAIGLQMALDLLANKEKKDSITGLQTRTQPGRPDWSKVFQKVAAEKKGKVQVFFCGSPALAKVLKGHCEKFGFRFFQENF
Sequence of Torsin-1A (Homo sapiens) (O14656 whole entry, looked up): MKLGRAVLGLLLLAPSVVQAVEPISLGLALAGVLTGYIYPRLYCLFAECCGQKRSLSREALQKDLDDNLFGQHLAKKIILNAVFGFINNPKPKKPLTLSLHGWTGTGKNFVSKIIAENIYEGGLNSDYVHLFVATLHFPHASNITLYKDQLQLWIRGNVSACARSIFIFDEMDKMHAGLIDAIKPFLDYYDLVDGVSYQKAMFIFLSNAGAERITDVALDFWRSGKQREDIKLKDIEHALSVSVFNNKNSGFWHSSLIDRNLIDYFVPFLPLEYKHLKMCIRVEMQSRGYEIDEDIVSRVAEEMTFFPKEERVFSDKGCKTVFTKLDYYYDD

Regarding `CCOC(=O)[C@H](CC(C)C)NC(=O)CCC1CC(OC(=O)NCc2cccc3ccccc23)CC2(CCCC(COC(=O)NCCc3ccccc3OC)O2)O1` (stereo not given in full), the composite z-score is -0.0588 in [1]; 0.556 in [6]; -0.217 in test [7]; 0.203 with Torsin-1A (Homo sapiens) [8]; 0.408 in the test with Torsin-1A (Homo sapiens) [9]; 1.07 in test [10]. In test [12], this compound returned a composite z-score of -0.147. Moreover, the z-score was -1.86 (inactive) in test [2]; 0.6 (inactive) in test [3]; -0.44 (inactive) in test [4]; 0.0744 (inactive) in [5]; -0.596 (inactive) in test [11]; -1.28 (inactive) in [13]. The z-score in test [14] was -0.0901 (inactive); in test [15], -0.868 (inactive); in [16] it was 0.298 (inactive); in test [17], 0.0059; in [18], 0.527 (inactive); in test [19], 0.69 (inactive). In addition, the z-score in test [20] was 1.02.

Take `CCCCCCc1nc(CCCc2cc3c(c(CCCCCC)n2)[Si](C(C)C)(C(C)C)O[C@H]3c2ccccc2)cc2c1[Si](C(C)C)(C(C)C)O[C@H]2c1ccccc1`: the composite z-score in test [1] is -0.0661; in test [6], 0.0479; in test [7] it was -0.0972; with Torsin-1A (Homo sapiens) [8] it was -0.285; with Torsin-1A (Homo sapiens) [9], -0.0949; in test [10] it was 0.406. Further, the composite z-score in test [12] was -0.244. For the same compound, the z-score in [2] was -0.636 (inactive); in test [3], 0.182 (inactive); in test [4] it was -0.0106 (inactive); in test [5] it was -0.222 (inactive); in [11], -1.58 (inactive); in test [13], 0.963 (inactive). Further, the z-score in test [14] is 0.165 (inactive); in test [15], 0.97 (inactive); in [16] it was 0.0888 (inactive); in [17], -0.415; in test [18], -4.87 (inactive); in test [19], 0.859 (inactive). Also, in test [20], the z-score is -1.07.

In the case of `CC(C)=NOCc1cccc(-c2cc(-c3ccccc3)no2)c1`, the composite z-score stood at 0.118 in [1]; 0.468 in test [6]; 0.106 in test [7]; 0.533 with Torsin-1A (Homo sapiens) [8]; 0.247 with Torsin-1A (Homo sapiens) [9]; 0.826 in [10]. The composite z-score in test [12] is 0.194. Moreover, the z-score in test [2] is 0.525 (inactive); in test [3], -0.14 (inactive); in test [4], -0.437 (inactive); in test [5], 0.345 (inactive); in test [11], -1.79 (inactive); in test [13] it was 0.648 (inactive). For the same compound, the z-score in [14] was -0.166 (inactive); in [15] it was -0.532 (inactive); in [16] it was -0.388 (inactive); in test [17], -0.947; in test [18], 1.21 (inactive); in test [19] it was 0.439 (inactive). In [20], the z-score is -0.0547.

Take `Cn1c(=O)n2n(c1=O)[C@H]1[C@H](O)[C@@H]3O[C@@H]3C(=NOC[C@@H](O)COCc3ccco3)[C@H]1CC2`: the composite z-score in [1] was found to be 0.0562; in test [6], 0.548; in test [7], 0.0345; with Torsin-1A (Homo sapiens) [8] it was 0.547; with Torsin-1A (Homo sapiens) [9] it was 0.266; in test [10], 0.582. The same compound returned a composite z-score in test [12] of 0.946. Further, the z-score in [2] is -0.0843 (inactive); in [3] it was 0.0712 (inactive); in test [4], 0.248 (inactive); in test [5], 0.496 (inactive); in test [11], 0.301 (inactive); in test [13], 0.697 (inactive). Besides, the z-score was -0.507 (inactive) in test [14]; 0.671 (inactive) in [15]; 0.08 (inactive) in test [16]; 0.0625 in [17]; -1.04 (inactive) in test [18]; 0.733 (inactive) in [19]. Also, the z-score in test [20] was 0.59.

Turning to `O=C1[C@H]2[C@H]3[C@H](O)[C@H](O)CC(=NOC[C@@H](O)COCc4ccco4)[C@H]3CC[C@H]2C(=O)N1C1CCCCC1`, the composite z-score is 0.257 in test [1]; -0.112 in test [6]; 0.158 in test [7]; 2.07 with Torsin-1A (Homo sapiens) [8]; 1.64 with Torsin-1A (Homo sapiens) [9]; 1.54 in [10]. The compound further had a composite z-score in test [12] of 0.0245. Further, the z-score is -2.97 (inactive) in test [2]; -0.925 (inactive) in [3]; 3.33 (inactive) in test [4]; 0.279 (inactive) in test [5]; -0.708 (inactive) in [11]; 1.6 (inactive) in test [13]. The z-score in [14] was -1.23 (inactive); in [15] it was 0.786 (inactive); in [16], -2.32 (inactive); in test [17], 0.988; in [18], -2.55 (inactive); in test [19], -0.583 (inactive). Also, the z-score in test [20] is -1.66.
